Measurements reported in PubChem BioAssay AID624330 (Southern Research Specialized Biocontainment Screening …, 2012).
About 2,100 (0.62%) of roughly 340,000 compounds were called active.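 The calls were made as follows: active = first-screen hits whose inhibition reached a set limit at any dose in the follow-up dose series; inconclusive = inhibition above the set first-screen limit but never retested; inactive = the rest.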 Only a sample is shown. Potency and affinity values are given separately.

Target: Rac GTPase-activating protein 1 (Homo sapiens) (UniProt Q9H0H5)
Test: blockers of MgcRacGAP-driven Rac1 GTP hydrolysis – biochemical, ADP Hunter fluorescence, primary and confirmatory, confirmation (AID 624330);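 also: fluorescence reports GDP produced by GAP-driven GTP hydrolysis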
Settings: MgcRacGAP-stimulated Rac1 GTP hydrolysis, at 30 µM, stronger effect = higher value, GST-tagged Rac1 F28L mutant substrate

Chain of Rac GTPase-activating protein 1 (Homo sapiens) (Q9H0H5 whole entry, looked up): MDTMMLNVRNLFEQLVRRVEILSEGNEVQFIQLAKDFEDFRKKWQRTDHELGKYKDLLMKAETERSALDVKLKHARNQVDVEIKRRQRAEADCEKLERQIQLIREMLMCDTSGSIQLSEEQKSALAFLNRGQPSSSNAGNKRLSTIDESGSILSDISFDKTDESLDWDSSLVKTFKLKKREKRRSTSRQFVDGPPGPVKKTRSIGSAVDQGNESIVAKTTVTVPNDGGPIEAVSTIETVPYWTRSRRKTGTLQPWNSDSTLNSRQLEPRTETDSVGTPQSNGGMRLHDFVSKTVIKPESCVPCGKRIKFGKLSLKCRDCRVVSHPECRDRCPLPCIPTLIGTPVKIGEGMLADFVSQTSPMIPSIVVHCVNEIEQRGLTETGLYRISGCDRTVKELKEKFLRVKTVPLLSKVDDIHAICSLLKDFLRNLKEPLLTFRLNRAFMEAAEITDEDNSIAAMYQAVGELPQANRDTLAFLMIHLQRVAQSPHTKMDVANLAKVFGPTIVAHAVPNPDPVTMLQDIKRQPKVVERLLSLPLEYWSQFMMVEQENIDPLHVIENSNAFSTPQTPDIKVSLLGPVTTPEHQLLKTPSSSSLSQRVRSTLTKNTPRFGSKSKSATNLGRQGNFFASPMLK

inhibition, inactive:
O=C(CSc1nncn1-c1ccccc1)Nc1ccccc1F 3.06%, COc1ccccc1/C=C/C(=O)OCC(=O)N1CCN(S(=O)(=O)c2ccc(C)cc2C)CC1 6.05%, CC(OC(=O)c1ccc(Cl)nc1)C(=O)Nc1ccc(S(=O)(=O)N2CCCC2)cc1 (stereo not given) 4.67%, C[C@@]12C(=O)N(CC3CC3)CC(=O)N1[C@H](C1CC1)[C@@H]1C(=O)N(c3ccccc3)C(=O)[C@@H]12 7.67%, Cc1cc(C)n2c(SCC(=O)NCc3ccc4c(c3)OCO4)nnc2n1 11.5%, CSCCC(NC(=O)c1ccccc1Br)C(=O)N1CCN(C/C=C/c2ccccc2)CC1 (stereo not given) 9.7%, COc1ccc(Cl)cc1NS(=O)(=O)N1CCOCC1 6.51%, COc1ccc(OC)c(/C=N/NC(=O)CC2C(=O)NN=C2C)c1 (stereo not given) 3.85%, COc1ccc(/C=N\NC(=O)C2=NNC(=O)C2C)cc1 (stereo not given) 13.9%, CC1C(=O)NN=C1C(=O)N/N=C\C(Br)=C\c1ccccc1 (stereo not given) 20.2%, CC1C(=O)NN=C1C(=O)N/N=C/c1ccco1 (stereo not given) 14.2%, CC1C(=O)NN=C1C(=O)N/N=C/c1cccs1 (stereo not given) 17.2%, COc1cc(OC)c(OC)cc1/C=N/NC(=O)CC1C(=O)NN=C1C (stereo not given) 4.43%, CCOC(=O)C1C(=O)NC(C(=O)OCC)(C(=O)OCC)C1C(C)CC (stereo not given) 6.57%, CC1CCCC(NC(=O)COC(=O)/C=C/c2ccco2)C1C (stereo not given) 2.8%, CNCCCOc1cccc(OC(C)C)c1 16.9%, CCc1ccccc1N(C(=O)c1ccco1)C(C(=O)NC1CCCC1)c1cccnc1 (stereo not given) 4.45%, CN(CC(=O)NCC1CCCO1)S(=O)(=O)c1ccc(Br)cc1 (stereo not given) 7.12%, C/C(N)=C(/C#N)C(=O)COC(=O)C1CCN(S(=O)(=O)c2cccs2)CC1 -1.72%, CC(=O)Nc1ccc(C(=O)N2CCc3cc4c(cc3C2C)OCCCO4)cc1 (stereo not given) 1.24%, COC(=O)C[C@H]1C[C@@H]2c3cc(NC(=O)Nc4ccc(F)cc4)ccc3O[C@@H]2[C@@H](CO)O1 7.07%, O=c1[nH]n(-c2ccccc2)c(=O)c2ccccc12 -1.66%, O=c1ccc(=O)n(-c2ccccc2)[nH]1 2.41%, O=C(O)CSCC(=O)Nc1ccc(C(=O)O)cc1 7.72%, COc1cc(CNCCO)ccc1OCCc1ccccc1 5.16%, O=C(O)c1ccccc1Nc1ccccc1C(=O)O 2%, COc1cccc(Nc2ccccc2C(=O)O)c1 7.48%, CC(Oc1ccccc1)C(=O)Nc1cccc(F)c1 (stereo not given) 3.1%, Cc1cc(C)cc(N)c1 6.83%, Cc1cc(N)cc(C)c1-c1c(Br)cc(N)cc1Br 10.2%, O=C(CCC(=O)OCc1cccc([N+](=O)[O-])c1)Nc1ccccc1Cl 2.82%, COc1ccc(C(=O)NCCc2nnc3ccc(SCC(=O)NCc4ccc(F)cc4)nn23)cc1 -0.6%, Cc1onc(-c2ccccc2Cl)c1C(=O)NNC(=O)c1nn(C)cc1Cl 1.82%, O=C(c1cc(COc2ccc(F)c(F)c2)on1)N1CCN(C/C=C/c2ccccc2)CC1 -6.39%, Nc1nc(N)c2cc(Sc3cccc(C(F)(F)F)c3)ccc2n1 5.58%, Nc1nc(N)c2cc(Sc3ccc(Cl)cc3)ccc2n1 11.7%, Cc1nc(Cc2nnc(SCC(=O)N3CCN(c4ccc(F)cc4)CC3)o2)cs1 0.95%, Cc1nc(Cc2nnc(SCC(=O)N3CCN(c4ccccc4)CC3)o2)cs1 5.08%, CC(=O)Nc1nc(=S)ss1 12.7%, CC(C)(C)C(=O)Nc1nc(=S)ss1 11.6%
